Source: the supplement of paper PMC5499739
In all, about 16,000 sequences were measured (“Z-score”: median about -0.37, highest 2% from about 3.2 on). The list comes from a sample in which the highest values are over-represented; it also holds similar and randomly drawn sequences.

test system: RBM10 RRM1-ZnF (GST-tagged construct); assay: RNAcompete 7-mer binding Z-score; higher = stronger binding preference
Outline: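 Each heptamer motif was given a one-sided Z-score for enrichment across the probes that contained it. GST-tagged RBM10 constructs (20 pmol) were combined with 1.5 nmol of a designed pool of 241 399 RNAs of up to 41 nt, transcribed from microarray-derived DNA templates. Binding took place in 1 ml Hepes pH 7.8 buffer containing KCl, NaCl, glycerol, DTT, BSA and glutathione Sepharose beads for 30 min at 4°C. After four 2-min washes at 4°C, bound RNA was identified by microarray hybridisation.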

Sequence | RNAcompete 7-mer binding Z-score
ACCAGCC | -0.672
UCAGCGG | 0.309
GGGAGGG | 4.74
CUAGCUG | -0.386
UAGAUGG | 2.26
GAAUGGA | 4.02
GUUCGGC | -0.0869
AUGGGCG | 2.86
ACGGGUA | 2.05
AAGGUAG | 3.69
GAUAGGG | 4.05
CCUCUUA | -0.85
CCCCGAC | -0.0772
GUUAGGG | 3.73
GUGGGGC | 3.52
GUGGCGC | 0.992
GAAACGU | -0.00246
UAUAGGC | 0.196
UGUCGUA | -0.311
CCUGAUC | -0.792
UGGAACG | 2.13
CUAGGAG | 0.608
GGUGGCA | 2.02
CGGAGAA | 1.36
UGGAUAA | 1.15

Sequence | RNAcompete 7-mer binding Z-score
GAGGGCU | 1.3
GACUAUA | -0.542
CCGCUCC | -0.474
UGGUGUA | 1.52
AAGAAGG | 3.54
UCACUUC | -0.824
GGAAGGC | 2.63
GGGGUGA | 4.16
GGGGUUC | 1.79
UAUAUAA | -0.519
UGGGCGG | 3.38
AAGGAAC | 2.26
UGGAGUG | 3.08
AAGGGAU | 3.65
CGGGGAG | 2.57
UAACUGA | -0.295
AAAUGGC | 1.05
CGGAAGA | 0.923
UGUAGGA | 1.7
AAUUCAG | -0.496
UGCUUGA | -0.737
CGCUAUC | -0.668
UGGUGAA | 1.71
ACGGGUG | 3.39
AAUAUGG | 1.09

Sequence | RNAcompete 7-mer binding Z-score
UGGGUCU | 1.12
UCGUACU | -0.539
UGGAUGG | 4.14
UGGGGCU | 2.3
CGAAGGA | 1.62
UACGUGU | -0.318
UGUAGGG | 3.6
AGUGGGC | 2.67
AGGUGGU | 2.18
UAUGCCC | -0.6
CUUAGUG | -0.282
GAGGUGA | 2.56
AUUCAAA | -0.662
UCAUUAA | -0.509
CAGCAAG | -0.0804
GAGCAUU | -0.353
ACUAGGG | 2.03
UUAGGGG | 2.4
UAGGGGU | 3.9
AAAUGGU | 2.86
CAAAGGG | 2.23
CUGCGGA | 0.199
GGAUAGA | 2.61
UUCCCGC | -0.759
AGGAGGG | 3.53

Sequence | RNAcompete 7-mer binding Z-score
GCGGGUU | 2.76
GUGGGAG | 4.08
GGGAUGU | 3.21
UGUCUCU | -0.649
GGAUGAG | 3.4
AAUAGGC | 0.192
GGCGUGC | 0.738
UAGGGUG | 4.81
AACGGGU | 3.03
GGGUUGA | 3.8
ACGAGGU | 0.959
GUAGAUG | 1.93
AGGGUGU | 3.11
GGGUAUC | 2.04
AUGGAGU | 2.63
AGGGGAC | 2.18
AAGGAUA | 2.99
AAAGGGG | 4.5
AGGGGUA | 3.69
GGUAUGU | 1.56
AUGGGGG | 4.12
CCCUGGA | -0.123
GGGACGG | 3.45
UGGAUAU | 1.17
GAGGAAU | 1.58

Sequence | RNAcompete 7-mer binding Z-score
GAGGAGG | 2.97
GUCUUUA | -0.652
UGGCGGA | 1.83
CAGGGUG | 3.21
GAGUGGC | 1.53
GUCCAUA | -0.623
UCAGUAA | -0.461
GCGGUUG | 1.42
CAGGGUA | 2.99
CAGCCUG | -0.513
ACGAGGC | 0.319
GCGGUGG | 2.85
UCUCUUG | -0.714
AAAGGAG | 3.8
AGGAAGU | 1.06
CCUAAGG | -0.344
CCCCCAU | -0.448
GGAAAAG | 3.24
CCAAUCU | -0.802
GCGUUUG | 0.131
CGGGUAA | 1.89
AGGUACG | 0.751
UUUAUGG | 0.303
AAUGGCU | 0.303
GAGGGGU | 3.59

Sequence | RNAcompete 7-mer binding Z-score
AUUUAAG | -0.298
UUGGGAA | 2.12
GGGGCAG | 3.4
CCACUGG | -0.152
AGAACGG | 1.53
AUACGAA | -0.194
AGCAACA | -0.158
CCUAGUG | -0.266
GGGUAAA | 3.98
CCCUUCA | -0.776
GGUGUGU | 1.7
AGCGGGA | 3.31
GGGGGAU | 3.32
GCAUUUG | -0.477
GUGAAGG | 3.74
UGAGGAG | 1.86
UUGGGUG | 3.83
CGUUUGG | 0.296
GUGGGAA | 3.62
CAUGGGG | 2.42
CGCUUAU | -0.649
UUAACGU | -0.324
CGUGCGG | 1.09
GAUGGAA | 3.36
CGCAUAC | -0.61

Sequence | RNAcompete 7-mer binding Z-score
GAUCAGA | 0.316
AGGGGUG | 3.85
CGGGAGA | 1.24
AAGGCCA | -0.00896
GAGCGGG | 3.61
CUGGCGG | 0.508
AAGGUGU | 2.55
AGGGAAC | 2.57
CCCUUGC | -0.694
GGGCAGG | 3.39
AUAUUAU | -0.402
AGGUAGC | 0.803
UGGUGAG | 2.98
GCGACCC | -0.545
GAUACGU | -0.022
UGAUGGU | 1.87
AGUCCCA | -0.714
AUAGGCG | 0.781
UUUCUUA | -0.727
CUAUUGC | -0.714
CGUAUUU | -0.769
AUGUGGU | 1.52
GGGAAAA | 3.4
AGAGGGG | 2.11
AUGUCCG | -0.626

Sequence | RNAcompete 7-mer binding Z-score
AUGGGUU | 2.89
AGCUCUA | -0.629
CGAGGGU | 3.7
GUCCGGU | 0.082
ACACUUG | -0.535
CUGGAGA | 0.501
UAAUGGA | 1.93
AGGGGGA | 2.47
GCGAGGA | 1.93
CUGUCGG | -0.305
CCUUACG | -0.818
GUGGGCG | 3
UAUGGGG | 3.4
UGGGCGC | 1.16
UGGUGGA | 2.86
AGGGGGU | 3.09
GAGCGGC | 1.44
AAAAGCG | 0.378
CUGCUAU | -0.691
GGGUAGU | 3.11
GAAUCGG | 1.41
ACGAGGG | 3.35
GGGAGCG | 3.35
GGUUUUG | 2.03
AGAUGUG | 0.936

Sequence | RNAcompete 7-mer binding Z-score
AGGUAUG | 2.16
CUAUGGG | 1.13
GGAGGGC | 3.13
UUACUAC | -0.707
GCACCCU | -0.496
AUGGAUA | 2.89
CCUUAUA | -0.87
GGAUGUA | 1.7
CCGUGCC | -0.532
UCCAACU | -0.85
GGGAUAA | 3.48
CUGGGUA | 2.13
AGGGAUA | 4.2
UGCGAUA | -0.223
AGAUAUC | -0.688
GGGCGAA | 2.22
GUUACCG | -0.0999
UAAGGGC | 1.49
ACCACCA | -0.503
AGCAUAA | -0.292
